# About 83,000 compounds went through this panel and 20% of them were active in at least one assay; those are over-represented in the sample as a whole.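 Compound tested at a single concentration for 48 hours in 96-well plates; a percent growth value below 10 was scored as active.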 Active and inactive are the calls of the source.
# Test system: A498 renal
# Test: NCI-60 one-dose screen, 48 h (100 = growth as untreated, 0 = no growth, -100 = all killed)
# Settings: 10 µM unless noted
row,Compound,growth
1,N#CC(C#N)N=Nc1ccc(Br)cc1,100% (inactive)
2,COc1ccc(-c2noc(C(=O)O)c2-c2cc(OC)c(OC)c(OC)c2)cc1,31.6% (inactive)
3,COc1c(B(O)O)cccc1-c1cc(C)c2c(ccc3[nH]ncc32)n1,8.91% (active)
4,COc1ccc2cc1Oc1ccc(cc1)C[C@H]1c3c(cc4c(c3Oc3cc5c(cc3OC)CCN(C)[C@@H]5C2)OCO4)CCN1C,32.2% (inactive)

# Test system: CCRF-CEM leukemia
# Test: as above
# Settings: 10 µM unless noted
row,Compound,growth
1,NC(=O)C(=O)c1ccccc1NC=O,99.1% (inactive)
2,N#Cc1c(-c2ccccc2)[nH]c2ncc(-c3ccccc3)n2c1=O,104% (inactive)
3,O=S(=O)(Nc1cc(Cl)ccc1Cl)c1ccc(-c2cnc(C3CC3)o2)cc1,20% (inactive)
4,COc1cc(C2CC(c3ccc(Nc4nc(Nc5ccc(Cl)cc5)nc(Nc5ccc(Cl)cc5)n4)cc3)=NN2C(C)=O)cc(OC)c1OC (stereo not drawn),101% (inactive)
5,N#Cc1c(-c2ccc(Cl)cc2)c(C#N)c2c(C#N)c(N)nn2c1N,73.9% (inactive)
6,CC(=O)N1N=C(c2ccc(Nc3nc(Nc4ccccc4)nc(Nc4ccccc4)n3)cc2)CC1c1cccc([N+](=O)[O-])c1 (stereo not drawn),94.3% (inactive)
7,N#CC1=C(c2ccccc2)Nc2c(c(-c3ccc(Cl)cc3)nn2-c2ccccc2)C12C(=O)Nc1ccc(Cl)cc12 (stereo not drawn),61.4% (inactive)
8,O=C(Nc1nc2ccc(C(=O)N3CCN(/C=C/c4ccccc4)CC3)cc2s1)c1ccc(NCCc2ccccc2)c([N+](=O)[O-])c1,22.8% (inactive)
9,Cc1ccc(/C=C2\COc3ccc(O)cc3C2=O)cc1,2.21% (active)
